TDP1 cell CPT: qHTS for Inhibitors of human tyrosyl-DNA phosphodiesterase 1 (TDP1): qHTS in cells in presence of CPT. chicken DT40 Tdp1-/-;hTDP1 cells + 20 nM CPT, ATP luminescence, 48 h. Potency, µM (series often up to 46.2 µM), for the others: at the top dose activity change, negative = growth inhibition, most hits filed as inhibitors. 420,000 tested, 12% active. AID 686979, 2013; note: potency is the fitted concentration of half-maximal effect; % is set by controls: 0 for no effect and ±100 for the full control effect; nearly all actives have a fitted effect of over 55% in size
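Chicken DT40 Tdp1-/- cells stably complemented with human TDP1 were seeded at 400 cells/well in medium containing 20 nM camptothecin, exposed to pin-transferred compounds, and grown at 37 °C for at least 48 hr. Viability was read as ATP luminescence.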
HepG2 tox: qHTS for Inhibitors of TGF-b: Cytotox Counterscreen; 410,000 tested, 0.76% active; HepG2 CAGA-GFP viability, ATP luminescence, 18 h; Potency, µM (titrated, usually from 46.1 µM), for the others: top-dose activity change, negative = cytotoxicity, actives largely listed as cytotoxic; note: potency is the fitted concentration of half-maximal effect
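CellTiter-Glo luminescence gave cytotoxicity after 18 hours at 37 degrees C. The cells were HepG2 CAGA-GFP in 1% FBS DMEM, stimulated with 500 pg/mL TGF-beta after compound addition. %Activity was normalised to no-cell wells (complete cell-killing) and DMSO (no toxicity), and curves were fitted and classified.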
S-ASM inh: Inhibitors of Secretory Acid Sphingomyelinase (S-ASM): qHTS; placental ASM, HMU-PC fluorogenic substrate, 60 min; AID 504937, 2011; 340,000 tested, 0.006% active; Sphingomyelin phosphodiesterase (Homo sapiens), P17405; Potency, µM (series often up to 57.5 µM), for inactives: at the top dose activity change, negative = inhibition, most hits filed as inhibitors; note: potency is the fitted concentration of half-maximal effect
Target sequence (P17405 47-631 limits assumed): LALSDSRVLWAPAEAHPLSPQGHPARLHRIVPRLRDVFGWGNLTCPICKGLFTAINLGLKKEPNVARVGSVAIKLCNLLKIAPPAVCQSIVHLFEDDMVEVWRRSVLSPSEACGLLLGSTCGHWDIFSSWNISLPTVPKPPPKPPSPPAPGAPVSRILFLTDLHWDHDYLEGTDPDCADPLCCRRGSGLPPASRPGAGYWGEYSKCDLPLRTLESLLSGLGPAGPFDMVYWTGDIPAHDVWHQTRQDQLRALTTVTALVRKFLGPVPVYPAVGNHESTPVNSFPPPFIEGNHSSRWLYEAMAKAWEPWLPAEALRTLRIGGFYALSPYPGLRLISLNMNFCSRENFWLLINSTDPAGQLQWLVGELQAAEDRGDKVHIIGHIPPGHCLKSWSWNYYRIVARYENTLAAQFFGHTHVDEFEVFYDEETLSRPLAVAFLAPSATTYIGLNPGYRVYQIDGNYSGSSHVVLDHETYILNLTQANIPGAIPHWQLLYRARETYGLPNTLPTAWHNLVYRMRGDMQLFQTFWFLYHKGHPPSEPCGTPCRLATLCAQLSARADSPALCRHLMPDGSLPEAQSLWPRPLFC
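Fluorescence read-out (Ex 386 nm, Em 447 nm) after stopping the reaction at pH 10. Enzyme: ASM from human placenta; substrate HMU-PC0, 9 uM final; 60 min, 37 °C. Compound preincubation 10 min, ambient temperature.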
TGFb inhibitor: qHTS for Inhibitors of TGF-b; HepG2 CAGA-GFP TGF-b/SMAD3 reporter, GFP fluorescence, 18 h; TGF-beta stimulated, 500 pg/mL final; Potency, µM (series often up to 46.1 µM), without a hit: top-dose activity, negative = inhibition, usual class: inhibitors; 410,000 tested, 1.2% active; AID 588855, 2011; note: potency is the fitted concentration of half-maximal effect; % is set by controls: 0 for no effect and ±100 for the full control effect; nearly all actives have a fitted effect of over 65% in size
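Inhibition of TGF-beta-driven CAGA-GFP reporter expression in HEPG2 cells is measured by cellular GFP fluorescence after 18 h stimulation with 500 pg/mL recombinant TGF-beta in 1% FBS medium at 37 degrees C.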
TDP1 cell noCPT: qHTS for Inhibitors of human tyrosyl-DNA phosphodiesterase 1 (TDP1): qHTS in cells in absence of CPT | DT40 Tdp1-/- hTDP1 cells, no CPT, ATP luminescence, 48 h | Potency, µM (titrated, usually from 46.2 µM), without a hit: top-dose activity change, negative = growth inhibition, usual class: inhibitors | 420,000 tested, 15% active | AID 686978, 2013; note: potency is the fitted concentration of half-maximal effect; % is set by controls: 0 for no effect and ±100 for the full control effect; nearly all actives have a fitted effect of over 55% in size
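A cellular qHTS used chicken DT40 cells lacking endogenous Tdp1 but carrying stably transfected human TDP1. Compounds were applied without camptothecin, and cell growth kinetics were judged by ATP-dependent luminescence after ≥48 hr.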
IL1B secr inh: qHTS for Inhibitors of Inflammasome Signaling: IL-1-beta AlphaLISA Primary Screen; THP-1 LPS/ATP IL-1B secretion, AlphaLISA, 16 h; stronger effect = lower value; 360,000 tested, 4.7% active; AID 743279, 2014; activity change, % at 57.5 µM; in the data active = activity change below about -50%; inconclusive = mostly about -30% to -49%; note: % is set by controls: 0 for no effect and ±100 for the full control effect
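Secreted IL-1B measured by AlphaLISA bead assay after 16 h compound exposure of THP-1 cells; compounds (final up to 57.5 uM) added 1 h before LPS (250 ng/mL) and ATP (1.25 mM) stimulation; lower signal means less secretion.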
* marks the source's active call; other numbers are inactive results. A selection: hits, their analogues and other compounds. The true share with any hit is near 19%. Unless noted, calls come from the whole dose curve; as a rule, active = well fitted curve in the direction sought with a large enough effect; inconclusive = small, poorly fitted or top-dose-only effect, or another doubt; inactive = no such curve, though single readings can be large; an effect the other way counts as inactive or inconclusive.

For CCc1nc2ccc(C(=O)Nc3cccc(OC)c3)cn2c1N(C)Cc1ccc(OC)cc1 the results were TDP1 cell CPT inconclusive, HepG2 tox -24.0%, TGFb inhibitor inconclusive, TDP1 cell noCPT inconclusive and IL1B secr inh inconclusive.
CCOC(=O)C1(Cc2cccc(F)c2)CCN(Cc2c(C)nn(CC)c2C)CC1 was read as TDP1 cell CPT 23.1µM*, HepG2 tox -20.5%, S-ASM inh 4.8%, TGFb inhibitor -11.0%, TDP1 cell noCPT inconclusive and IL1B secr inh 0.0.
`CCOc1ccc(N(C)S(=O)(=O)c2ccc(C)c(C(=O)Nc3nnc(C4CC4)s3)c2)cc1` gave TDP1 cell CPT -8.5%, HepG2 tox -6.5%, S-ASM inh -5.3%, TGFb inhibitor 3.4%, TDP1 cell noCPT 4.61µM* and IL1B secr inh -3.1.
Screening COc1ccc(CCN(C(=O)C(F)(F)F)C(C(=O)NC2CCCCC2)c2ccc(C)s2)cc1 (stereo not given) returned TDP1 cell CPT 3.26µM*, HepG2 tox 3.4%, S-ASM inh -3.4%, TGFb inhibitor -4.5%, TDP1 cell noCPT 2.82µM* and IL1B secr inh -2.5.
Screening Cc1ccc(-n2c(SCc3nc(-c4ccccc4C)no3)nnc2-c2ccncc2)cc1C returned TDP1 cell CPT 23.1µM*, HepG2 tox -25.7%, TGFb inhibitor inconclusive and TDP1 cell noCPT 20.6µM*.
`COc1cccc(NC(=O)C2CC(=O)N=C(N)S2)c1` (stereo not given) gave TDP1 cell CPT -29.7%, HepG2 tox 23.1%, S-ASM inh 1.2%, TGFb inhibitor 0.0%, TDP1 cell noCPT -0.9% and IL1B secr inh 9.0.
`CC(=O)Nc1ccc(S(=O)(=O)NC2(C(F)(F)F)C(=O)Nc3c2c(=O)[nH]c(=O)n3-c2ccc(C)cc2)cc1` (stereo not given) gave TDP1 cell CPT -7.1%, HepG2 tox -14.9%, TGFb inhibitor -6.7% and TDP1 cell noCPT 12.4%.
`CCC(C(=O)Nc1ccccc1F)n1nc(C)c2c(C)n(-c3ccccc3)nc2c1=O` (stereo not given) gave TDP1 cell CPT inconclusive, HepG2 tox -1.2%, S-ASM inh -0.8%, TGFb inhibitor -5.3%, TDP1 cell noCPT inconclusive and IL1B secr inh -22.2.
Screening O=C1NC[C@H](CCCCN2C[C@H](Cc3ccccc3)N(CCc3ccccc3)C(=O)C2=O)N(CC2CCCCC2)C1=O returned TDP1 cell CPT -2.4%, TDP1 cell noCPT -16.4% and IL1B secr inh 0.0.
COc1ccc(CC(=S)NCCc2ccccc2)cc1 was read as TDP1 cell CPT -27.5%, HepG2 tox -24.3%, S-ASM inh -3.0%, TGFb inhibitor 0.8%, TDP1 cell noCPT inconclusive and IL1B secr inh 79.1.
Screening Cc1ccc(-c2nc3n(n2)C(c2ccccc2Cl)C=C(c2ccc(Cl)cc2)N3)cc1 (stereo not given) returned TDP1 cell CPT inconclusive, HepG2 tox -1.9%, TGFb inhibitor -0.2% and TDP1 cell noCPT inconclusive.
Cc1nn(-c2ccccc2)c2sc(C(=O)N(CC(=O)NC3CCCC3)Cc3ccco3)cc12 was read as TDP1 cell CPT inconclusive, HepG2 tox -0.2%, S-ASM inh -2.9%, TGFb inhibitor 51.4%, TDP1 cell noCPT 16.4µM* and IL1B secr inh inconclusive.
CCOc1ccc(C(C(=O)NC2CCCC2)N(CCCO)C(=O)c2ccc(-c3ccccc3)[nH]2)cc1 (stereo not given) was read as TDP1 cell CPT 20.6µM*, HepG2 tox -2.3%, S-ASM inh -19.4%, TGFb inhibitor -22.0%, TDP1 cell noCPT 18.4µM* and IL1B secr inh -20.8.

Assay outcomes: PubChem, National Center for Advancing Translational Sciences (NCATS)
